The values that follow come from PubChem BioAssay.

The source made the active and inactive calls. No rule for the calls is given here.

This assay can be described thus: inhibition of 3D7 malaria parasite growth – strain 3D7 (AID 2306).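 Also: 0% = DMSO wells and 100% = chloroquine plus artemisinin control wells.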 The settings on record: P. falciparum 3D7 erythrocytic growth, LDH absorbance, 72 h; at 2 µM; hits give high values.
Regarding `Cc1cc(OCCN2CCCCC2)ccc1NC(=O)c1cccc2c(=O)n(Cc3ccc(Cl)cc3)cnc12`, the growth inhibition is 88% (active).

For `COc1ccc(CNCc2ccccc2)cc1-c1ccc(S(=O)(=O)NCCN2CCCC2)c(C)c1`, the growth inhibition was 99% (active). In the case of `COc1cc2ncnc(Nc3ccc(OCc4ccccc4)c(C(F)(F)F)c3)c2cc1OC`, the growth inhibition is 101% (active). Regarding `c1cc(CNC2Cc3ccccc3C2)cc(-c2cnc(N3CCNCC3)nc2)c1`, the growth inhibition is 93% (active). The figure for `COc1ccc(NC(=O)[C@H](CC(C)C)Nc2cc(C)nc(Nc3ccccc3)n2)cc1` is 101% (active); for `O=C(Nc1cccc(-c2ccc(NCCCN3CCCC3)nc2)c1)c1ccccc1` it is 100% (active); for `CNC(=S)NN=C(C)c1ccccn1` it is 98% (active). Take `CCN(CC)CCN(Cc1ccc(-c2ccc(C(F)(F)F)cc2)cc1)C(=O)Cn1c(CCc2c(F)cc(F)cc2F)nc(=O)c2ccccc21`: the growth inhibition is 89% (active). For the molecule `Cc1cc(NCCC(=O)Nc2ccccc2)nc(NCCOc2ccccc2)n1`, the growth inhibition is 100% (active). For `CCOC(=O)c1[nH]c2ccc(F)cc2c1NC(=O)CN1CCN(c2cccc(C(F)(F)F)c2)CC1`, the growth inhibition is 96% (active).

For `C=CCOc1ccc2ccccc2c1CNCCCCCCNCc1c(OCC=C)ccc2ccccc12`, the growth inhibition is 100% (active). Consider `Cc1cc(N2CCOCC2)nc(Nc2ccc(NC(=O)Nc3ccc(F)cc3)cc2)n1`, for which the growth inhibition was 101% (active). To `CC(C)CNCc1cccc(-c2cccc(CN(CCN(C)C)C(=O)Nc3ccccc3)c2)c1` belongs 99% (active); to `CC(C)(C)NCC(O)COc1ccc(Cl)cc1C1=NNC(=O)CC1` (stereo not given), 96% (active); to `Cc1cc(CNCCCCCCNCc2ccc(Cl)cc2)ccc1O`, 96% (active). To `CC(=O)Nc1ccc(CNCCc2ccc(NC(=O)c3cc(Cl)cc(Cl)c3)cc2)cc1` belongs 102% (active).

With `NS(=O)(=O)c1cccc(-c2ccc3nccc(-c4cccc(S(N)(=O)=O)c4)c3c2)c1`, the growth inhibition was 98% (active). Consider `CC(=O)Nc1ccc(C(=O)Nc2cccc(-c3ccc(-c4nc5ccc(C(F)(F)F)cc5[nH]4)s3)c2)cn1`, for which the growth inhibition was 100% (active).

As to `COC(=O)c1cccc(CN(CCC(O)(C(F)(F)F)C(F)(F)F)C(=O)CC2CCCC2)c1`, the growth inhibition is 98% (active).

On to `Cc1cc(C2CCN(CCCCNC(=O)c3ccc(NC(=O)c4ccc(Cl)cc4)cc3)CC2)c(C)cc1OCc1ccccn1`, for which the growth inhibition is 96% (active). To `CC(=O)Nc1ccc(C(=O)Nc2ccc(-c3cccc(-c4nc5ccc(C(F)(F)F)cc5[nH]4)c3)cc2)cn1` belongs 102% (active); to `Cc1cccc2[nH]c(-c3cccc(-c4ccc(NC(=O)Nc5cccc(C#N)c5)cc4)c3)nc12`, 101% (active).

Turning to `CN(C)CCN1CCN(CCCN2c3ccccc3Sc3ccc(C(F)(F)F)cc32)CC1`, the growth inhibition is 99% (active). As to `COc1cc(C)nc2ccc(NC(=O)COCC(=O)Nc3ccc4nc(C)cc(OC)c4c3)cc12`, the growth inhibition was 100% (active).

With `Cc1nnc(N2C(=N)SC(=Cc3ccc(-c4ccc(OC(F)(F)F)cc4)o3)C2=O)s1`, the growth inhibition is 85% (active). To `CCCNC(=O)c1cncc(-c2ccc(CNCCCc3ccccc3)cc2)c1` belongs 101% (active). The figure for `CC(C)CCN(Cc1cncn1Cc1cccc(C(F)(F)F)c1)C(=O)c1cncc(-c2ccccc2)c1` is 100% (active); for `COc1ccc(CNCc2ccc(F)cc2)cc1-c1cccc(S(=O)(=O)NCCN2CCCC2)c1` it is 101% (active).

Consider `CN(C)c1ccc(-c2csc(C(=O)NC3CCN(Cc4ccc(C(C)(C)C)cc4)C3)c2)cc1` (stereo not given), for which the growth inhibition was 99% (active). To `Cc1ccc(S(=O)Cc2ccc(Cl)cc2)cc1` (stereo not given) belongs 98% (active); to `CCN(CC)CCNC(=O)c1ccc(NC(=O)c2cc3c(C)nn(-c4ccc(Cl)cc4)c3s2)cc1`, 95% (active); to `Cc1cccc(CN2CCCN(Cc3ccc(C(=O)Nc4ccc(Cl)cc4)cc3)CC2)c1`, 92% (active).

Consider `OC(CNCc1ccccc1OCc1ccccc1)c1cccc(C(F)(F)F)c1` (stereo not given), for which the growth inhibition is 99% (active). With `CS(=O)(=O)CCNCc1ccc(-c2ccc3c(Nc4ccc(Cl)cc4F)ccnc3c2)o1`, the growth inhibition is 99% (active). The figure for `CC1(C)N=C(N)N=C(N)N1OCc1nc(N)nc(Nc2ccccc2)n1` is 98% (active). Regarding `CCCCCCNC(=O)c1nn(CCN2CCC(N3CCCC3)CC2)cc1-c1ccc(Cl)c(Cl)c1`, the growth inhibition is 101% (active). The figure for `Cc1cccc(-c2nn(-c3ccccc3)c3[nH]c(=O)c(CNC4CCCC4)cc23)c1` is 98% (active); for `O=C(NC1CCN(c2ccnc3ccccc23)C1)c1cccc(C(F)(F)F)c1` (stereo not given) it is 94% (active). The figure for `CSc1cccc(NC(=O)c2cc3ccccc3oc2=O)c1` is 92% (active); for `Cc1cc(Nc2cc(Cl)cc(Cl)c2)nc(N)n1` it is 94% (active).
